# Screening data: PubChem BioAssay, The Scripps Research Institute Molecular Screening Center
# CHO-K1 Ca antag: M1 antagonist counterscreen hit in parental CHO-K1 cells; ATP-induced calcium, Fluo-8 fluorescence; inhibition, % at 3 µM; 360,000 tested, 0.6% active;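 active = inhibition above a per-plate cutoff, the plate's mean sample inhibition plus 3 SD, cut at about 24% in these data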;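 note: 0% = DMSO plus EC80 ATP and 100% = DMSO alone without ATP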
# M1 ag: human M1 muscarinic receptor agonism; P11229; CHO-K1 hM1, Fluo-8 calcium fluorescence, agonist mode; 0% DMSO, 100% acetylcholine EC100; 360,000 tested, 0.33% active; activation, % at 3 µM; AID 588814;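 active = activation above the run's mean compound activation plus 3 SD, cut at about 16% in these data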;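 note: peak over basal fluorescence ratio within a 140 s kinetic read after compound addition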
# Target sequence (P11229 whole entry, looked up): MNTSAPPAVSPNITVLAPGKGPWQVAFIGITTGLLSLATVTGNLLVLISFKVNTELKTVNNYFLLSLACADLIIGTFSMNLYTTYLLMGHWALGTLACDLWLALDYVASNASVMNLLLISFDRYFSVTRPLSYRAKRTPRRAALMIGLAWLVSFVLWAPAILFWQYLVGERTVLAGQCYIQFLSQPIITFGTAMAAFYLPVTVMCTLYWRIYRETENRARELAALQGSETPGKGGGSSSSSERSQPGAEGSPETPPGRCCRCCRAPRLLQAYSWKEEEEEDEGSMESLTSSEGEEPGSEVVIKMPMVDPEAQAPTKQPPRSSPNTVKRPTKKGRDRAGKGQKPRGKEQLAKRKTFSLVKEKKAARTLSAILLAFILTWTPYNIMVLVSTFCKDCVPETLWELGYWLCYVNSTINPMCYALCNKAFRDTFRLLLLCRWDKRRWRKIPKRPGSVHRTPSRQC
# M1 PAM parental: M1 PAM counterscreen hit in parental CHO-K1 cells; ATP EC20, Fluo-8 calcium fluorescence; 0% at ATP EC20, 100% at ATP max; activation, % at 3 µM; 360,000 tested, 0.02% active; AID 602247;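 active = activation above the run cutoff, the mean activation of all test compounds plus 3 SD, cut at about 40% in these data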;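 note: peak over basal fluorescence ratio in a 140 s read after ATP addition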
# CHO-K1 Ca ag: M1 agonist counterscreen hit in parental CHO-K1 cells; Fluo-8 calcium fluorescence; scaled to maximal ATP response, vehicle zero; activation, % at 3 µM; 360,000 tested, 0.48% active; AID 602248; in the data active = activation above about 15%;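 note: untransfected CHO-K1 host cells lacking M1 receptor as counterscreen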
# CHRM1 antagonist: human CHRM1 antagonism | inhibition, % at 3 µM | AID 588852 | 360,000 tested, 1.3% active | CHO-K1 hM1, Fluo-8 calcium fluorescence, ACh EC80 antagonist;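 active = percent inhibition above its own plate's cutoff, namely the mean of that plate's compound wells plus 3 SD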;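 note: peak over basal fluorescence ratio during 140 s after agonist addition; 0% = ACh EC80 plus DMSO and 100% = DMSO alone without agonist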
# CHRM1 PAM: positive allosteric modulators of human M1 muscarinic receptor. P11229. CHO-K1 hM1, Fluo-8 calcium fluorescence, ACh EC20; 0% = ACh EC20, 100% = maximal ACh. activation, % at 3 µM. 360,000 tested, 0.088% active. AID 588819; in the data active = activation above about 19%, passing the limit was not always enough
# Active calls of the source: *. Shown are actives, neighbours in structure and some others; about 2.4% of the full set was active somewhere.
SMILES,CHO-K1 Ca antag,M1 ag,M1 PAM parental,CHO-K1 Ca ag,CHRM1 antagonist,CHRM1 PAM
Cc1noc(C)c1S(=O)(=O)N(C)C[C@@H]1OCc2cnnn2CCCC(=O)N([C@H](C)CO)C[C@@H]1C,6,-8,-14,0,18,-12
Cn1c(=O)cc2c3c(c(N4CCCCC4)ccc31)C(=O)c1ccccc1-2,9,0,-9,0,4,5
CN(C)c1ccc(NC(=O)C[n+]2ccccc2)cc1,-13,-12,-8,1,1,3
O=C(NC(c1ccc(-c2ccccc2)cc1)c1cnccn1)C1CCN(CCN2C(=O)c3ccccc3C2=O)CC1 (stereo not drawn),30*,-4,-14,0,21,-12
CC(C)(C)c1ccc(C(O)c2ncc(-c3ccccc3F)[nH]2)cc1 (stereo not drawn),6,-3,-10,0,6,-5
Cc1cc(Nc2ccc(Br)cc2F)n2nc(C)nc2n1,1,-7,41*,0,-21,8
O=C(/C=C/c1cccc(Cl)c1)N1CCC(Cc2ccccc2)CC1,25*,-2,-12,1,17,-10
COc1ccccc1NC(=O)CN1CCN(CC(=O)Nc2ccc(OCc3ccccc3)cc2)CC1,19,0,-4,1,16*,-12
CC1CCC(C(C)C)C(OC(=O)Cn2c(-c3ccc(F)cc3)[n+](C)c3ccccc32)C1 (stereo not drawn),23,-11,-9,1,51*,-26
C/C(=N\NC(=O)c1ccc(Cn2cc(Br)cn2)o1)c1ccc(NC(=O)c2ccoc2C)cc1,5,-1,-20,1,14,-5
Cc1cccc(S(=O)(=O)NC(=O)C2(C)CCN2C(=O)Cc2cc(F)ccc2F)c1 (stereo not drawn),-7,-10,10,0,102*,13
Cc1ccc(Nc2nnns2)cc1,0,-2,9,0,0,5
O=C(O)c1cccc(NC(=O)c2cccc(S(=O)(=O)N3CCc4ccccc43)c2)c1,1,-1,-13,0,-1,1
Cc1c(NC(=O)c2ccc(S(=O)(=O)Nc3ccccc3F)cc2)c(=O)n(-c2ccccc2)n1C,-3,-6,-11,0,35*,-22
COc1ccc(N(CC(=O)NC2CCCC2)C(=O)CCC(=O)Nc2nc(C)cs2)cc1OC,-4,-3,-1,0,7,0
CCOC(=O)C1CCN(CC(C)(C)NS(=O)(=O)c2ccc(C)cc2)CC1,-15,-12,4,2,-27,27*
Cc1ccc(NC(=O)CNc2cccc(S(=O)(=O)N3CCCCC3)c2)cc1F,21,0,-15,12,6,-3
Cc1cc2ccccc2n1CCNC(=O)C(C)(C)C,8,-4,-5,1,33*,-14
CC(C)c1nnc(NC(=O)COc2ccc3c(c2)OCO3)s1,-11,-8,19,2,-16,9
COc1ccc(CNc2cc(NCCCO)c([N+](=O)[O-])c3nonc23)cc1,25*,-10,-16,-1,-2,1
Cc1noc(C)c1CCC(=O)NC1CCCN(Cc2ccc(Cl)cc2)C1 (stereo not drawn),15,-8,-30,-1,36*,-16
CCOC(=O)c1sc(NC(=O)Nc2ccc(Cl)cc2)cc1C,46*,8,-5,13,52*,-23
O=C1CC(O)(C(F)(F)F)Oc2c1ccc1ccccc21 (stereo not drawn),-1,6,3,28*,3,-6
Cn1c(CN2CCCC(C(=O)c3ccc4c(c3)OCO4)C2)nc2ccccc21 (stereo not drawn),-2,-12,9,1,-6,-7
CCN(C[C@H]1N[C@@](CC)(C(=O)OC)[C@H]2C(=O)N(Cc3ccccc3)C(=O)[C@@H]12)C(=O)c1ccc(C(C)(C)C)cc1,-9,0,17,6,28*,-14
COc1ccc(C2N(c3ccccc3)C(=S)N3CCCN23)cc1 (stereo not drawn),-4,-9,19,0,32,-22
CCOCCCN(C(=O)CNC(=O)c1ccco1)C(C(=O)NC1CCCC1)c1ccccc1C (stereo not drawn),44*,0,5,2,1,0
